According to PubChem BioAssay (Tox21):
“And” between values parts separate entries of the source, which are not always exact repeats. Identical values can stand only once. Inconclusive results are not listed. Entries that show only a call come without a potency. Some structures have more than one record in an assay (separate samples or runs), and their calls can disagree. The source made the active and inactive calls. The call rests on the fitted dose curve; in most records, active means well fitted activation curve with a large enough effect in the repeat runs; inconclusive means weak or mixed curves; inactive means flat fitted curve, though single readings scatter.

Assay: A CellTox Green Cytotoxicity Assay to monitor cytotoxicity in HEK293 cells - 8 hour (AID 1224884); further: nearly all actives have a fitted effect of over 35% in size
Conditions: CellTox Green fluorescence; series mostly up to 76.8 µM
Source text: National Center for Advancing Translational Sciences [NCATS]
NIH Chemical Genomics Center [NCGC]
U.S. Environmental Protection Agency [EPA]
National Institutes of Environmental Health Sciences [NIEHS]
National Toxicology Program [NTP]
Cell-based models are critical for drug discovery. Determining the natural cytotoxic effects resulting from test compounds is an essential research activity. A CellTox Green Cytotoxicity Assay to monitor cytotoxicity in real time of continues cell culture during 40 hours of the compound treatment was used to screen Tox21 10K library compounds in Hek293 cells. CellTox Green Cytotoxicity Assay is a nonlytic, homogeneous, biofluorescent method to measure cytotoxicity in cell culture after experimental manipulation. The assay system uses a proprietary asymmetric cyanine dye that is excluded from viable cells but preferentially stains the dead cell's DNA. […] Viable cells produce no appreciable increases in fluorescence. Therefore, the fluorescence signal produced by the binding interaction with dead cell DNA is proportional to cytotoxicity.
The mixture of Hek293 cell suspension and reagents were dispensed at 600cells/6 ul/well in 1536-well tissue culture treated black solid bottom plates using a Multidrop dispenser. After the assay plates were incubated at a 37 C/5% CO2 incubator for 5 hours, 23 nL of compounds dissolved in DMSO, positive and negative controls was transferred to the assay plate by a pintool work station. The plates were incubated at 37 C for 40 hours. The fluorescence intensity were measured at 0h, 8h, 16h, 24h, 32h and 40h time points using ViewLux plate reader during compound treatment.
Potency means the concentration at half of the fitted maximal effect.

| SMILES | Potency |
| --- | --- |
| Cn1cnc2c1c(=O)[nH]c(=O)n2C | inactive |
| C[C@]12CC[C@@H]3c4ccc(O)cc4CC[C@H]3[C@@H]1CCC2=O | inactive |
| Cc1cccc(Nc2cc(Cl)nc(SCC(=O)O)n2)c1C | inactive |
| Cc1cccc2ccccc12 | inactive |
| O=C(O)Cc1cccc2ccccc12 | inactive |
| CN(C)Cc1cc(CN(C)C)c(O)c(CN(C)C)c1 | inactive |
| COc1ccc(C(=O)c2ccccc2)c(O)c1 | inactive |
| NCCNc1cccc2ccccc12 | inactive |
| CO[C@H]1C=CO[C@@]2(C)Oc3c(C)c(O)c4c(O)c(c(/C=N/N5CCN(C)CC5)c(O)c4c3C2=O)NC(=O)/C(C)=C\C=C[C@H](C)[C@H](O)[C@@H](C)[C@@H](O)[C@@H](C)[C@H](OC(C)=O)[C@@H]1C | inactive |
| CC(=O)OC/C=C(C)/C=C/C=C(C)/C=C/C1=C(C)CCCC1(C)C | inactive |
| Oc1cccc(O)c1 | inactive |
| O=C(O)CCCCC1CCSS1 (stereo not given) | inactive |
| CC(C)=CCC/C(C)=C/CO | inactive |
| CCCCCCCCCCCCCCCCCC(=O)OCC(O)CO (stereo not given) | inactive |
| CCCCCCCCCCCCCC(=O)OC(C)C | inactive |
| CC(C)(C)CC(C)(C)c1ccc(O)c(-n2nc3ccccc3n2)c1 | inactive |
| NC(=O)N1c2ccccc2C=Cc2ccccc21 | inactive |
| C#C[C@]1(O)CC[C@H]2[C@@H]3CCC4=CC(=O)CC[C@@H]4[C@H]3CC[C@@]21CC | inactive |
| C[C@]12CC[C@@H]3c4ccc(O)cc4C[C@@H](CCCCCCCCCS(=O)CCCC(F)(F)C(F)(F)F)[C@H]3[C@@H]1CC[C@@H]2O (stereo not given in full) | inactive |
| OCCCc1ccccc1 | inactive |

| SMILES | Potency |
| --- | --- |
| NC(=O)c1ccc([N+](=O)[O-])cc1Cl | inactive |
| N[C@@H](Cc1c[nH]c2ccccc12)C(=O)O | inactive |
| Cc1ccc(O)c(-n2nc3ccccc3n2)c1 | inactive |
| CC(=O)CCC(C)C | inactive and 38.9 µM (active) |
| CC1=NN(c2ccccc2)C(=O)C1 | inactive |
| COC(=O)c1ccc(O)cc1 | inactive |
| CCCCNC(=O)NS(=O)(=O)c1ccc(N)cc1 | inactive |
| CC1(C)O[C@@H]2[C@@H](CO[C@@]3(COS(N)(=O)=O)OC(C)(C)O[C@@H]23)O1 | inactive |
| CCOC(=O)C(C)(C)Oc1ccc(Cl)cc1 | inactive |
| COC(=O)c1ccc(C=O)cc1 | inactive |
| CC(=O)c1ccc(S(=O)(=O)NC(=O)NC2CCCCC2)cc1 | inactive |
| C/C=C/c1ccc(O)c(OC)c1 | inactive |
| Nc1ccc(N=Nc2ccccc2)c(N)n1 | inactive |
| NC(=O)OCC(COC(N)=O)c1ccccc1 | inactive |
| COc1cc(C=O)ccc1O | inactive |
| CCn1cc(C(=O)O)c(=O)c2ccc(C)nc21 | inactive |
| CCCCOC(=O)CCCCCCCCC(=O)OCCCC | inactive |
| O=[N+]([O-])c1ccc(O)cc1 | inactive |
| OC[C@@H](O)[C@@H](O)[C@H](O)[C@H](O)CO | inactive |
| CC1=C(/C=C/C(C)=C/C=C/C(C)=C/C(=O)O)C(C)(C)CCC1 | inactive |
